Screens deposited in PubChem BioAssay by National Center for Advancing Translational Sciences (NCATS).
Rows were chosen to be rich in hits. Some 1.7% of all compounds tested hit in one or more screens of this group.
IDH1 R132H inh – blocks human mutant IDH1 R132H enzyme; 390,000 tested, 0.093% active; AID 602179; O75874; Potency, µM (titrated, usually from 76.6 µM), for inactives: at the top dose activity change, negative = inhibition, usual class: inhibitors; IDH1-R132H enzyme, NADPH consumption, diaphorase/resazurin fluorescence; note: % is set by controls: 0 for no effect and ±100 for the full control effect; nearly all actives have a fitted effect of over 65% in size
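IDH1-R132H (0.5 ug/mL) preincubated 30 min with compound, then NADPH (0.016 mM) and alpha-KG (2 mM) added; 80 min at RT, pH 7.5. Remaining NADPH coupled via diaphorase/resazurin to fluorescence (540/590 nm); concentration-response curves normalized to no-enzyme control.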
ALOX12 inh – inhibitors of human 12S-lipoxygenase ALOX12 | AID 1671190 | Potency, µM (top dose mostly 108 µM), for inactives: at the highest dose activity change, negative = inhibition, most hits filed as inhibitors | 580,000 tested, 1.1% active | purified 12hLO, xylenol orange hydroperoxide absorbance; note: % is set by controls: 0 for no effect and ±100 for the full control effect
Target sequence (P18054 whole entry, looked up): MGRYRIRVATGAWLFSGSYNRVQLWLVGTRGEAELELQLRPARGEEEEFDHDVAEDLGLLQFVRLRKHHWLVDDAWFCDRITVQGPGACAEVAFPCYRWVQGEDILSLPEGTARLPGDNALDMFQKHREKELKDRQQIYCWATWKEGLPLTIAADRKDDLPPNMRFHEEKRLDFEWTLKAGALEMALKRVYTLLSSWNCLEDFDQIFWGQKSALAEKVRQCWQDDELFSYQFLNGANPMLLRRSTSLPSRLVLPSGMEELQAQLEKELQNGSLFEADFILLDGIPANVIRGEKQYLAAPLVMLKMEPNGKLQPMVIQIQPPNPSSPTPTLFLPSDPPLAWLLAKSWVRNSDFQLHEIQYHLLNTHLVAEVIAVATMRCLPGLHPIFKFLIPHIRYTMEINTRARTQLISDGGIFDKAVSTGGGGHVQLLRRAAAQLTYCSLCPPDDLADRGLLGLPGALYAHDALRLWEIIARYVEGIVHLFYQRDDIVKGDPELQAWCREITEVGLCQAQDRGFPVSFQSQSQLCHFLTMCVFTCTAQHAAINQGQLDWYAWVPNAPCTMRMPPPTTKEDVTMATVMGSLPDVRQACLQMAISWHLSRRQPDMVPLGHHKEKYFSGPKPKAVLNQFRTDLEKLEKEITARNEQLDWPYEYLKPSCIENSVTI
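Purified human 12hLO (150 nM final) in 25 mM Hepes, 0.01% Triton X-100, pH 7.0 was preincubated 15 min at room temperature with compound. Then 40 uM arachidonic acid was added, 30 min. Hydroperoxide was read by Fe-XO absorbance ratio 573/405 nm.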
rTrxR1 inhibitor – inhibitors of rat thioredoxin reductase 1; 390,000 tested, 1% active; recombinant rTrxR1, NADPH fluorescence consumption, selenite substrate; O89049; Potency, µM (top dose mostly 114 µM), without a hit: at the top dose activity change, negative = inhibition, hits mostly inhibitors; note: % is set by controls: 0 for no effect and ±100 for the full control effect; nearly all actives have a fitted effect of over 65% in size
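Rat TrxR1 (90 nM in the dispensed reagent) was pre-reduced with 400 uM NADPH for 5 min at room temperature, then incubated with compound for 15 min. After 400 uM selenite was added, NADPH fluorescence (Ex 340/Em 450 nm) was followed for 8 min.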
Anesthetic bind – binds horse apoferritin like a general anesthetic | Potency, µM (top dose mostly 77.5 µM), without a hit: at the top dose activity change, negative = displacement, most hits filed as inhibitors | P02791 | AID 485281 | 350,000 tested, 0.074% active | apoferritin/1-aminoanthracene competitive binding, fluorescence; note: % is set by controls: 0 for no effect and ±100 for the full control effect; nearly all actives have a fitted effect of over 20% in size
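Steps: apoferritin (10 uM) was premixed with half-saturated 1-AMA in PBS, compounds were pin-transferred, plates stood 10 min at room temperature, fluorescence was read at 380/535 nm, and curves were fitted with a Hill equation.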
TrxR1 substrate – rat thioredoxin reductase 1 substrate activity. O89049. purified TrxR1 substrate turnover, NADPH consumption readout. AID 588456. Potency, µM (highest dose often 114 µM), inactives show at the highest dose activity change, negative = substrate turnover. 390,000 tested, 0.01% active; note: % is set by controls: 0 for no effect and ±100 for the full control effect; nearly all actives have a fitted effect of over 50% in size
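Rat TrxR1, dispensed at 90 nM, was prereduced with 400 uM NADPH (final) for 5 min at ~22 deg C, then incubated with compound 15 min before 400 uM selenite. A first-read NADPH fluorescence drop versus no-compound background flagged substrates.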
GRP78 ERSR act – induces the endoplasmic reticulum stress response in human glioma cells | U87-MG GRP78 promoter luciferase reporter, 16 h | Potency, µM, for the others: top-dose activation, hits mostly activators | 420,000 tested, 0.02% active | AID 602332; note: series mostly up to about 76 µM; % of control where 0% means no effect; nearly all actives have a fitted effect of over 35% in size
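ERSR induction read as luciferase luminescence (Bright-Glo, 10 min at room temperature) in stably transfected human U87-MG glioma cells exposed to compounds for 16 h, using GRP78 as sensor.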
Active calls of the source: *; ? = inconclusive; · = no result given; ! = not active in a repeat; [ ] = dose if it differs, or a comment. Calls come from the whole dose curve; as a rule, active = well fitted curve in the direction sought with a large enough effect; inconclusive = small, poorly fitted or top-dose-only effect, or another doubt; inactive = no such curve, though single readings can be large; an effect the other way counts as inactive or inconclusive. Potency is the fitted concentration of half-maximal effect.

SMILES | IDH1 R132H inh | ALOX12 inh | rTrxR1 inhibitor | Anesthetic bind | TrxR1 substrate | GRP78 ERSR act
O=C(CSc1nc2cc(Cl)ccc2s1)NCCc1ccccc1 | · | -14% | · | · | · | ·
C=CCc1cc(OC)ccc1OCC(O)CN1CCN(c2ccc(OC)cc2)CC1 (centres undefined) | 13% | 35µM*! | 5%[57.1 µM] | -8% | 1%[57.1 µM] | -3%
NC(=O)c1c(NC(=O)C2COc3ccccc3O2)sc2c1CCN(Cc1ccccc1)C2 (centres undefined) | 6% | 366% | 15%[57.1 µM] | -14% | -5%[57.1 µM] | -3%
CCCSc1nc2c([nH]1)c(=O)n(C)c(=S)n2C | 2% | ? | -10% | · | -9% | -1%
C=CCNCc1ccc(C)cc1 | · | -3% | · | · | · | ·
CC1(C)CC(=O)C(C(C2=C(O)CC(C)(C)CC2=O)c2ccc([N+](=O)[O-])cc2)C(=O)C1 (centres undefined) | 5% | -29% | ? | -2% | -8% | -4%
Cc1ccc2oc(-c3cccc(NC(=O)c4cccs4)c3)nc2c1 | · | -3% | · | · | · | ·
CC(=O)Nc1cccc(C(C)NCc2csc(C)n2)c1 (centres undefined) | · | 2µM* | · | · | · | ·
CCCCC1=CC2=CC(=O)C(C)(OC(=O)CC)C(=O)C2=CN1CCc1ccc(Br)cc1 (centres undefined) | 12% | 40µM* | -8% | -21% | 4% | -4%
O=C1OC(c2ccc3ccccc3c2O)(c2ccc3ccccc3c2O)c2ccccc21 | 19% | 6.3µM* | -34%[57.1 µM] | · | 21%[2.29 µM] | 14%
O=C(NC(=S)Nc1ccccc1)c1cccs1 | -1% | ? | 50µM* | 8% | 4% | -1%
CC(C)NC(=O)N(C1CC1)C1CCOC2(CCN(C(=O)C3(c4ccccc4)CC3)CC2)C1 (centres undefined) | · | 17% | · | · | · | ·
Cn1cccc1C(=O)C(=O)N1CCC(O)(CN2CCOCC2)C(C)(C)C1 (centres undefined) | · | 24% | · | · | · | ·
CN(C)c1ccc(CN2CCC3(C2)C(=O)N(C)c2ccccc23)cc1 (centres undefined) | · | 25%[176 µM] | · | · | · | ·
C[C@H](NC(=O)c1[nH]cnc1C(=O)Nc1ccc(Cl)cc1)c1ccccc1 | -4% | 45µM* | 19% | · | 0% | -4%
N#CC(C#N)=C1C=CC=CN1/C(=C\c1ccco1)C(=O)c1ccc(Br)cc1 | 2% | ? | 1.1µM* | -13% | -5% | -15%
CC(=O)Nc1ccc2nc(SCc3ccc(Cl)cc3)sc2c1 | · | 20µM* | · | · | · | ·
CCCN(CCC)C(=O)CC(c1ccc(F)cc1)c1ccco1 (centres undefined) | 11% | -12% | 35µM* | ? | 0% | -1%
O=C(Nc1ccc(Cl)cc1)Nc1nc(-c2ccccc2)cs1 | -6% | -2% | 7% | 5% | -6% | -1%
O=c1[nH]c2cc3c(cc2cc1CN(Cc1cccnc1)Cc1nnnn1Cc1ccco1)OCCO3 | 3% | -11% | 11µM* | 103% | 56% | -1%
CNC(=O)c1nnsc1S(=O)(=O)c1ccc(Cl)cc1 | -5% | ? | 0.28µM* | ? | 3% | -15%
COc1ccc(S(=O)(=O)NCCSC(C)(C)C)c(Cl)c1Cl | 4% | -21% | 10% | 16µM* | -2% | 0%
CN1/C(=C\C(=O)c2ccco2)C(C)(C)c2ccccc21 | 10% | -29% | 10µM* | -21% | 2%[57.1 µM] | 2%
O=C(O)c1cc2ccc(Br)cc2[nH]1 | · | 18µM* | · | · | · | ·
O=C(NCc1ccccc1)c1nc(S(=O)(=O)Cc2ccc(F)cc2)ncc1Cl | 29% | ? | 3.5µM* | -20% | -1% | -11%
SMILES | IDH1 R132H inh | ALOX12 inh | rTrxR1 inhibitor | Anesthetic bind | TrxR1 substrate | GRP78 ERSR act
Nc1cccc(C(=O)Nc2cccc3ncccc23)c1 | 2% | 13% | -12% | -1% | -13% | 1%
CCc1ccc(C(=O)NC(=S)Nc2ccc(N3CCOCC3)cc2)cc1 | -1% | 22µM* | ? | -9% | -2% | -4%
O=C(O)c1ccccc1NS(=O)(=O)c1ccc(NNC(=S)Nc2ccc(OC(F)F)cc2)c([N+](=O)[O-])c1 | -13% | 3.5µM* | 50µM* | -17% | -17% | -5%
CC[n+]1ccccc1/C=C1\Sc2ccc(C)cc2N1C | 8% | 40µM* | 17% | -7% | 4% | 0%
COC(=O)CCNC(=O)C1c2ccccc2C(=O)N(c2ccccc2)C12CCCCC2 (centres undefined) | · | 18% | · | · | · | ·
Cc1ccc2nc(C(=O)NCCc3nc(Cc4ccccc4)no3)cn2c1 | · | 39% | · | · | · | ·
CCOC(=O)/C(=C/c1c(C)n(C)c2ccc([N+](=O)[O-])cc12)C(C)=O | 3% | -1% | 45µM* | 2% | -12% | ?
